Screening data: PubChem, National Center for Advancing Translational Sciences (NCATS)
Pf growth 96h – Primary qHTS for delayed death inhibitors of the malarial parasite plastid, 96 hour incubation. hit rate 6.9% among 320,000. P. falciparum luciferase reporter growth, 96 h. Potency, µM (top dose mostly 28.7 µM), for inactives: at the top dose activity change, negative = inhibition, actives largely listed as inhibitors; further: potency means the concentration at half of the fitted maximal effect
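P. falciparum expressing integrated firefly luciferase, in erythrocytes at 2% hematocrit, 0.05% parasitemia, incubated with compounds 96 h at 37 C, 5% CO2. Growth inhibition read as loss of luminescence; two-generation exposure targets delayed-death apicoplast inhibitors.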
HCMV antiviral – qHTS Assay for inhibitors of the human cytomegalovirus (HCMV) | hit rate 4.5% among 410,000 | AID 1259415, 2018 | activity change, negative = inhibition, % at 57.5 µM | HFF cells, HCMV-luciferase reporter, 72 h; stronger effect = lower value; in the data active means activity change below about -60%; inconclusive means no clear call, values can overlap the other calls; inactive means above about -39%
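Compounds were evaluated in HFFs infected with an HCMV luciferase reporter virus (MOI 1 PFU/cell). Luciferase in lysates collected 72 h post infection served as the replication measure.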
Pf growth 48h – Primary qHTS for delayed death inhibitors of the malarial parasite plastid, 48 hour incubation | AID 504832, 2011 | Potency, µM (series often up to 28.7 µM), inactives show at the top dose activity change, negative = inhibition, most hits filed as inhibitors | P. falciparum luciferase growth in erythrocytes, 48 h | hit rate 5.9% among 310,000; further: potency means the concentration at half of the fitted maximal effect
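First compound was added to culture medium, then infected red cells at 0.1% parasitemia and 2% hematocrit (final). After incubation at 37 C under 5% CO2, luciferase detection reagent was dispensed and light output recorded.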
FBPA Giardia inh – qHTS Assay for Inhibitors of Fructose-1,6-bisphosphate Aldolase from Giardia Lamblia; A8B2U2; hit rate 0.71% among 290,000; AID 2451, 2010; purified Giardia FBPA; Potency, µM (series often up to 59.6 µM), for inactives: at the top dose activity, negative = inhibition, most hits filed as inhibitors; further: potency means the concentration at half of the fitted maximal effect; nearly all actives have a fitted effect of over 55% in size
Target sequence (A8B2U2 whole entry, looked up): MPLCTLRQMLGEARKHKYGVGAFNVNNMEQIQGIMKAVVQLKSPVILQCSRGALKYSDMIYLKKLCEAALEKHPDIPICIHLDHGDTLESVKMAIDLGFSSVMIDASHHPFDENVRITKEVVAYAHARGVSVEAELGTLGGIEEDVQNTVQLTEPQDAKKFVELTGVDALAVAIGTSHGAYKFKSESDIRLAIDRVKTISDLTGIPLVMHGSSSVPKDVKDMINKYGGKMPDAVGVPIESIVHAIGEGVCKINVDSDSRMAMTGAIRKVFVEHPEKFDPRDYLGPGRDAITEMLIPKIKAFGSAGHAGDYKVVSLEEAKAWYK
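40 nM FBPA preincubated 10 min at RT with compound (up to 57.5 uM final), then substrate plus GAPDH/TPI/NAD/arsenate coupling and diaphorase/resazurin added. Fluorescence read after 20 min at RT, 525/598 nm.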
Sm TGR block – qHTS Assay for the Inhibitors of Schistosoma Mansoni Peroxiredoxins. purified TGR, DTNB reduction, TNB absorbance 405 nm. Potency, µM (titrated, usually from 114 µM), without a hit: top-dose activity change, negative = inhibition, most hits filed as inhibitors. hit rate 3% among 360,000; further: potency means the concentration at half of the fitted maximal effect; nearly all actives have a fitted effect of over 60% in size
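Kinetic colorimetric format: TGR-catalysed, NADPH-driven DTNB reduction monitored via TNB absorbance. Enzyme dispensed at 20 nM; compound exposure 15 min at room temperature before reaction start.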
* hit, by the source's call; ? = inconclusive; . = not tested or not shown; + = active, no number; [ ] = dose if it differs, or a comment. Compounds with a hit are over-represented: about 14% of the library has one in this group of screens. Unless noted, the call rests on the fitted dose curve; in most records, active means well fitted curve in the direction sought with a large enough effect; inconclusive means small, poorly fitted or top-dose-only effect, or another doubt; inactive means no such curve, though single readings can be large; an effect the other way counts as inactive or inconclusive. On the % scale 0 is the no-effect control and ±100 the full control effect.

SMILES | Pf growth 96h | HCMV antiviral | Pf growth 48h | FBPA Giardia inh | Sm TGR block
CC[C@@H](C(=O)[C@@H](C)[C@@H](O)[C@H](C)[C@@H]1O[C@@H]([C@@H](CC)C(=O)O)CC[C@@H]1C)[C@H]1O[C@]2(C=C[C@@H](O)[C@]3(CC[C@@](C)([C@H]4CC[C@](O)(CC)[C@H](C)O4)O3)O2)[C@H](C)C[C@@H]1C | . | -98* | . | . | .
Cc1csc(NC(=O)CCc2c(C)nc3cc(-c4ccc(Cl)cc4)nn3c2C)n1 | 15µM* | -27 | ? | -2% | -1%
COc1ccc(/C=C\C(=O)c2c(O)ccc3c(C)cc(=O)oc23)cc1OC | . | -94* | 9.3µM* | -1% | -3%
COc1ccc(C)cc1NC(=O)Cn1c(=O)oc2cc(S(=O)(=O)NCc3ccccc3)ccc21 | . | + | . | . | 8%
Cn1c(CC(=O)Nc2ccccc2)c(Sc2ccccc2)c2ccccc21 | 8.3µM* | 8 | ? | 2% | 1%
CN(C)CCNC(=O)c1ccc(Cl)s1 | -18% | 11 | 35% | 3% | -9%
O=S(=O)(c1ccc2oc3ccccc3c2c1)N1CCCC1 | -20% | -25 | ? | 2% | 0%
CCC(Sc1ncccc1Nc1ccccn1)C(=O)O (centres undefined) | . | 16 | . | . | .
CCNC(=O)c1ccc(-n2nc(C(F)(F)F)c3c2CCCC3)cc1 | 7.4µM* | -40 | 15µM* | 4% | 7%
CC(=O)ON=C1C=CC(=C(C#N)c2ccccc2)C=C1 | . | -101* | . | . | .
Cc1ccc(C)c(NC(=O)c2nnn(Cc3ccc(F)cc3Cl)c2N)c1 | . | 16 | . | . | 10%
O=C1CN(Cc2ccccc2)C(=NCc2ccco2)S1 | -4% | 8 | 1.9µM* | -2% | 5%
CC(=O)O[C@@H]1[C@H]2[C@@H](C[C@@H](C)[C@@H]3C=CC(=O)[C@@]13C)OC(=O)[C@@H]2C | ? | -2 | ? | 9% | 0%
N#Cc1nc(-c2ccco2)oc1N1CCc2ccccc2C1 | 35% | -7 | -2% | -13% | 50µM*
Cc1cc(C(=O)NNC(=S)NC(C)c2ccccc2)c2ccccc2n1 (centres undefined) | 10µM* | -13 | -16% | 17% | -19%
CCOC(=O)/C(C(C)=O)=C1\OC(=O)c2ccccc21 | -9% | 18 | 3% | 11% | 20µM*
CC(=O)Nc1sc2c(c1C#N)CCC2 | 12% | -5 | 478% | -6% | 5%
COc1ccc(OCCCCn2c(CO)nc3ccccc32)cc1 | ? | -33 | -3% | -5% | -12%
OCCC#Cc1ccc(F)c(-c2noc3ccccc23)c1 | . | -10 | . | . | .
Cc1cnc(NC(=O)COc2cccc3c2OC(C)(C)C3)s1 | -5% | -88* | 5% | 2% | 10%
NS(=O)(=O)c1ccc(CCNCc2cc(Br)ccc2OCc2ccccc2F)cc1 | ? | ? | ? | -8% | 12%
COc1cnc(-c2ccccn2)nc1Sc1ccccc1Cl | ? | -98* | ? | -16% | 7%
C[C@@]12CCC=C[C@H]1[C@H](c1ccc3ccccc3c1Br)N(Cc1ccccc1)C2=O | 10µM* | 9 | 9.3µM* | -22% | -34%
CCC(C)(C)NC(=O)CN(CC1CCCO1)C(=O)CNS(=O)(=O)c1ccccc1 (centres undefined) | ? | 1 | 8% | . | 3%
C/C=C/c1ccc(OCC(=O)Nc2ccc(C(N)=O)cc2)c(OC)c1 | -20% | -1 | -11% | 9% | 2%
SMILES | Pf growth 96h | HCMV antiviral | Pf growth 48h | FBPA Giardia inh | Sm TGR block
CCn1nc(C)c(CNC(=O)c2cc(COc3ccccc3SC)on2)c1C | 18% | -64* | ? | . | -3%
CCc1cc(=O)n2c([nH]c3ccccc32)c1C#N | . | 44 | 0% | -25% | -17%
O=C1CC(c2ccccc2)CC(=O)C1Sc1ccc(Cl)cc1 (centres undefined) | -9% | 26 | 18% | 8% | ?
CC(=O)Nc1ccc(NC(=O)c2cccc(-c3cc4ccccc4oc3=O)c2)cc1 | 87% | 73 | 53% | 4% | -2%
O=C(CNc1ccc(Br)cc1)c1ccc(O)cc1 | 6% | -14 | 70% | 1% | -8%
COc1ccc(Cc2nnc(Nc3ccccc3OC)[nH]c2=O)cc1 | -5% | -24 | ? | 1% | 10%
O=C(O)c1cc(NCc2ccccc2)ccc1N1CCOCC1 | -4% | 39 | . | 2% | -2%
COCCN1C(=O)CSCC1(C)C(=O)Nc1c(C)cccc1C (centres undefined) | . | -20 | . | . | .
COc1ccc(C2CC(=O)C(CS(=O)(=O)c3ccccc3)C(=O)C2)cc1 (centres undefined) | 124% | ? | 11% | ? | 1µM*
OC(c1ccccc1)c1ncc(-c2cccc(OCc3ccccc3)c2)[nH]1 (centres undefined) | . | 18 | . | . | .
c1ccc(COC2CCCN(Cc3nc(Cc4ccccc4)no3)C2)cc1 (centres undefined) | 14% | ? | ? | 17% | 6%
CC(CCc1ccccc1)NC(=O)C1CCN(S(=O)(=O)c2ccc(F)cc2)CC1 (centres undefined) | ? | 6 | -15% | . | -20%
Cc1ccccc1-n1c(SCC(=O)Nc2c(C)cccc2C)nc(O)cc1=O | -28% | -36 | ? | 1% | 7%
CCOC(=O)[C@H]1[C@H]2COc3ccccc3[C@@H]2N2C(=O)c3cc(OC)ccc3NC(=O)[C@@]12C | ? | -17 | 5.2µM* | . | 0%
O=C(CSc1cccc[n+]1[O-])Nc1ccc(N2CCOCC2)cc1 | 25% | -17 | 13% | -19% | -15%
O=C(Nc1cccc([N+](=O)[O-])c1)OCc1ccc2c(c1)OCO2 | . | 9 | . | . | .
Cc1ccccc1N1CCN(C(=O)c2ccccc2NC(=O)/C=C\C(=O)O)CC1 | ? | 4 | 3% | 9% | ?
CC[C@@]12C(=O)N(c3cccc(Br)c3)C(=O)N1[C@H](c1ccc(Br)cc1)[C@@H]1C(=O)N(C(C)(C)C)C(=O)[C@@H]12 | 4.7µM* | -26 | 10µM* | . | 0%
